Activity calls are given as the source filed them. Unless noted, the rule behind the calls is not given here.

A short description of test [1]: HepG2 liver cancer cell viability effects, profiling panel, resazurin fluorescence, 24 h, PK04 Diversity Set (AID 1172). The note with it: higher = more signal. (Alamar Blue is a resazurin reagent that responds to reducing activity.)
Test [2] is described as follows: basal S. cerevisiae growth modulation, no modifier, primary screen, OD600, strain BY4716, 24 h, basal condition (AID 1173). Conditions: OD600, 24 h, higher = more signal, called active from +8 up or from −8 down.
Test [3] is described as follows: MM1S myeloma cell viability, profiling panel, resazurin fluorescence, basal, 24 h, PK04 Diversity Set (AID 1174).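 Note: MM1S multiple myeloma cell line.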 Conditions: higher = more signal, called active from +8 up or from −8 down.
Test [4] deals with Dihydroorotate dehydrogenase (quinone), mitochondrial (Plasmodium falciparum (isolate 3D7)) (UniProt Q08210). In words: PfDHODH enzyme inhibitors, primary screen, biochemical, C-terminal His tag, absorbance 600 nm (AID 1175).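 Note: recombinant parasite enzyme with a five histidine tag at its C terminus.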 The note with it: DCIP absorbance 600 nm, higher = more signal, called active from +8 up or from −8 down.
Sequence of Dihydroorotate dehydrogenase (quinone), mitochondrial (Plasmodium falciparum (isolate 3D7)) (Q08210 whole entry, looked up): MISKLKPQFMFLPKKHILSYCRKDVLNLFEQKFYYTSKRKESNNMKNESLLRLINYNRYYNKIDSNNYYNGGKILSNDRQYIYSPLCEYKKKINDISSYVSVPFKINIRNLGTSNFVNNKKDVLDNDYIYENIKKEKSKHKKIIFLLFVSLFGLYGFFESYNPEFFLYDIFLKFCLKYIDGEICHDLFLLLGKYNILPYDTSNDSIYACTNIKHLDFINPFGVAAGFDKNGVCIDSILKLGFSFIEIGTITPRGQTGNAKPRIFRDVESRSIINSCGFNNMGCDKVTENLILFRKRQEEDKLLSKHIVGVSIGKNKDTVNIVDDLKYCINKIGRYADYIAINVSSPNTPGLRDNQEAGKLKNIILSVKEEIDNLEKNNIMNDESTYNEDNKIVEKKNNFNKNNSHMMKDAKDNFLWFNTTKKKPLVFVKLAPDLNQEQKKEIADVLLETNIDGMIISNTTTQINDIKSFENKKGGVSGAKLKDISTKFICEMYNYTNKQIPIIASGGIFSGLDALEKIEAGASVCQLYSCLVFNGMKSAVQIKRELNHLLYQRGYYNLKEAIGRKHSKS
Test [5] can be described thus: P. aeruginosa biofilm formation inhibitors, primary screen, strain PAO1, LB-PBS medium, absorbance 600 nm (AID 1176). Conditions: P. aeruginosa PAO1 growth/biofilm, A600, 12 h; higher = more signal.
Test [6] can be described thus: S. cerevisiae RM11-1a growth modifiers, primary screen, strain RM11-1a, OD600, basal, 24 h (AID 1177).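 Note: cultures grown under basal conditions with no added stressor.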 The note with it: OD600, 24 h, higher = more signal, called active from +8 up or from −8 down.
Test [7] in a line: E. coli acrAB mutant growth effects, primary screen, E. coli filamentation inducers, strain DRC39, OD650, 24 h (AID 1178).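 Note: growth measured as culture turbidity by optical density at 650 nm.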 The note with it: higher = more signal, called active from +8 up or from −8 down.
The nature of test [8]: E. coli acrAB mutant growth effects, primary screen, E. coli filamentation inducers, strain DRC39, OD650, 48 h (AID 1179).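 Note: screen aims at cell division blockers that make cells filament.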 Conditions: E. coli DRC39 delta-acrAB growth, higher = more signal, called active from +8 up or from −8 down.
A short description of test [9]: RPMI8226 myeloma cell viability, profiling panel, resazurin fluorescence, basal, 24 h, PK04 Diversity Set (AID 1180).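 Note: RPMI8826 multiple myeloma cell line at 5000 cells per well.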 Conditions: higher = more signal.
Test [10] deals with E3 ubiquitin-protein ligase XIAP (Homo sapiens) (UniProt P98170). Put plainly: XIAP binders, primary screen, biophysical, small-molecule microarray, fluorescence 635 nm (AID 1181).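 Note: score merges 667 nm emission and signal to noise over triplicate slides.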 Conditions: small-molecule microarray binding, higher = more signal.
Sequence of E3 ubiquitin-protein ligase XIAP (Homo sapiens) (P98170 whole entry, looked up): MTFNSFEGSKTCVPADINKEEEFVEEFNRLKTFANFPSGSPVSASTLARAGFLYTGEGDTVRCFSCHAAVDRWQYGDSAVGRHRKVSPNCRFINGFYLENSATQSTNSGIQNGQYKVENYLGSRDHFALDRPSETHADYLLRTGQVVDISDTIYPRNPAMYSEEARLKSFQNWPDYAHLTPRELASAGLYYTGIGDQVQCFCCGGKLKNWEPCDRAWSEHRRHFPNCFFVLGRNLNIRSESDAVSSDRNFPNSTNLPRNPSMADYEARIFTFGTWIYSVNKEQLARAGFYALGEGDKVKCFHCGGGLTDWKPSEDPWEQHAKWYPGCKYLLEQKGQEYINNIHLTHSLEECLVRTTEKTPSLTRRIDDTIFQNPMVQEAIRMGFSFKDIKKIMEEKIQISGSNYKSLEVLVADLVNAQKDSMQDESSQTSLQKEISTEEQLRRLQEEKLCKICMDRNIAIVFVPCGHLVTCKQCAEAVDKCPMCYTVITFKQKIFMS
In test [11] the test system is XIP peptide (Xip251-270) binding. In words: small-molecule binders of XIP peptide, primary screen, biochemical, small-molecule microarray, fluorescence 635/667 nm, 0.1 µg/mL protein (AID 1182). Conditions: fluorescent protein binding, 635 nm, higher = more signal, called active from +8 up or from −8 down.
The test system of the next test is XIP peptide (Xip251-270). Put plainly: small-molecule binders of XIP peptide, primary screen, biochemical, small-molecule microarray, fluorescence 635/667 nm, 0.5 µg/mL protein (AID 1183). Conditions: small-molecule microarray binding, fluorescence 635 nm; higher = more signal.
Test [12] in a line: Plasmodium falciparum growth inhibition, primary screen, strain 3D7, DAPI fluorescence, 100 nL (AID 1184).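 Note: parasites grown inside human red blood cells in medium with human serum.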 Conditions: P. falciparum 3D7 growth, 3 d, higher = more signal.
The target in test [13] is Homeobox protein Hox-A13 (Mus musculus) (UniProt Q62424). In words: inhibitors of HoxA13-DNA binding, primary screen, biochemical, fluorescence polarization, labeled oligonucleotide (AID 1185). Conditions: 15 min, higher = more signal, called active from +8 up or from −8 down. (Polarisation of emitted light reports the rotation of a fluorescent probe.)
Sequence of Homeobox protein Hox-A13 (Mus musculus) (Q62424 whole entry, looked up): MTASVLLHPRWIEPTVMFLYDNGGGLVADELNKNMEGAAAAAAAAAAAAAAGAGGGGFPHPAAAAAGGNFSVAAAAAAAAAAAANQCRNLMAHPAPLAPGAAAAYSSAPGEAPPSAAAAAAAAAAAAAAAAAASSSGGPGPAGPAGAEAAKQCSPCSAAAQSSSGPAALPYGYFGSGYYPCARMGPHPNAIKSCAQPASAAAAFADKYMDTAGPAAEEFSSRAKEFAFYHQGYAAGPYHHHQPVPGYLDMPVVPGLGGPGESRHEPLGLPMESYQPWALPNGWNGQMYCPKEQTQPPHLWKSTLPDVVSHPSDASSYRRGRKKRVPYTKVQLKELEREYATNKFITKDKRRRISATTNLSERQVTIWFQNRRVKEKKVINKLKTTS
Test [14] is described as follows: inhibitors of hydroxyurea-induced Chk1 phosphorylation, primary screen, imaging, HeLa, phospho-Chk1 antibody, percent positive cells (AID 1186). The note with it: hydroxyurea-induced phospho-Chk1 immunofluorescence imaging, higher = more signal.
The nature of test [15]: inhibitors of hydroxyurea-induced Chk1 phosphorylation, primary screen, imaging, HeLa, phospho-Chk1 nuclear intensity (AID 1187). Conditions: hydroxyurea-induced phospho-Chk1 immunofluorescence imaging, higher = more signal.

On to `C=CCOC(=O)[C@@H]1[C@H]2C(=O)O[C@H](c3ccccc3)[C@H](c3ccccc3)N2[C@H](c2ccc(OCCOC(=O)[C@H]3C[C@H]4C(=O)NCC(=O)N4[C@H]3c3ccc(O)cc3)cc2)[C@@]12C(=O)Nc1ccc(I)cc12`, for which the z-score in test [1] was -0.675; in [2], 2.01 (inactive); in [3] it was -0.349 (inactive); in [5], 3.08 (inactive); in test [6] it was 1.28 (inactive); in test [7], -0.0185 (inactive). The z-score in test [8] was -0.282 (inactive); in test [9], -0.331; in test [12] it was -1.69; in test [13] it was 1.52 (inactive); in [14] it was -0.804 (inactive); in [15] it was -0.762 (inactive). Also, the composite z-score in test [4] is -1.14 (inactive); in test [10], -0.0669; in test [11] it was 1.34 (inactive); in the test on XIP peptide (Xip251-270), 0.868.
In the case of `C=CCN1C(=O)[C@]2(O[C@H](CCO)[C@@H]([Si](C)(C)c3ccc(OC)cc3)[C@@H]2C)c2ccccc21`, the z-score in [1] was -2.84; in test [2], -5.08 (inactive); in test [3], -1.46 (inactive); in test [5] it was 0.225 (inactive); in test [6] it was 1.55 (inactive); in test [7], -0.377 (inactive). The z-score is -1.46 (inactive) in [8]; -2.74 in test [9]; -2.31 in test [12]; -6.69 (inactive) in test [13]; -1.17 (inactive) in [14]; -1.58 (inactive) in test [15]. Besides, the composite z-score in [4] was 0.0196 (inactive); in [10], -0.144; in test [11], 0.0965 (inactive); with XIP peptide (Xip251-270), 0.193.
Consider `CCOC(=O)C1=CC[C@@H](c2ccccc2)N(S(=O)(=O)C[Si](C)(C)C)[C@H]1c1ccccc1`, for which the z-score in [1] is 0.128; in [2], 0.945 (inactive); in test [3], -0.013 (inactive); in test [5], 0.257 (inactive); in test [6], -0.42 (inactive); in [7], -0.618 (inactive). The z-score in test [8] was -1.59 (inactive); in test [9], 0.343; in test [12] it was -1.86; in [13] it was -1.35 (inactive); in [14], 0.587 (inactive); in test [15] it was 0.496 (inactive). Moreover, the composite z-score in test [4] is 0.407 (inactive); in [10], -0.125; in test [11], 0.127 (inactive); in the test on XIP peptide (Xip251-270), 0.704.
Turning to `CC(C)C[C@@H]1NC(=O)[C@@H]2C[C@H](C(=O)O)[C@H](c3ccc(O)cc3)N2C1=O`, the z-score was -1.68 in [1]; -0.568 (inactive) in test [2]; 1.18 (inactive) in test [3]; 0.407 (inactive) in test [5]; -1.11 (inactive) in test [6]; 2.14 (inactive) in [7]. Moreover, the z-score in test [8] is 1.94 (inactive); in [9], 1.16; in test [12] it was -0.26; in test [13], -3.43 (inactive); in test [14], 0.873 (inactive); in test [15] it was 0.918 (inactive). The composite z-score in test [4] is 0.372 (inactive); in test [10], 0.254; in test [11] it was 1.84 (inactive); in the test on XIP peptide (Xip251-270), 0.705.
Turning to `O=C1OCCC/C=C\[C@H]2OC34C=CCN(Cc5ccccc5)C(=O)[C@H]3N(CCCCCO)C(=O)[C@@H]4C12` (some centres undefined), the z-score in [1] is 0.804; in [2] it was -1.08 (inactive); in [3] it was 1.24 (inactive); in test [5] it was -0.099 (inactive); in test [6], -0.581 (inactive); in test [7] it was 0.691 (inactive). Also, the z-score in test [8] is 0.775 (inactive); in test [9] it was 1.16; in test [12], 0.259; in [13], -5.04 (inactive); in [14], -0.312 (inactive); in [15], 0.249 (inactive). Further, the composite z-score is -0.279 (inactive) in [4], -0.157 in [10], 0.105 (inactive) in [11] and -0.6 in the test on XIP peptide (Xip251-270).
As for `COC(=O)[C@@]1(Cc2ccc(OC)cc2)[C@H]2c3cc(C(=O)N(C)C)n(Cc4ccsc4Br)c3C[C@H]2CN1C(=O)c1ccccc1`, the z-score was -0.0214 in test [1]; 1.52 (inactive) in test [2]; -0.807 (inactive) in test [3]; 0.0539 (inactive) in test [5]; 1.89 (inactive) in test [6]; -0.656 (inactive) in test [7]. For the same compound, the z-score in test [8] is -0.377 (inactive); in test [9], -0.907; in test [12], -1.02; in [13], -1.15 (inactive); in test [14] it was 0.0352 (inactive); in test [15], 0.984 (inactive). Also, the composite z-score was 0.184 (inactive) in [4], 0.452 in test [10], 0.197 (inactive) in test [11] and 0.793 in the test with XIP peptide (Xip251-270).
For the compound `[N-]=[N+]=Nc1ccccc1[C@@H]1OC(c2ccc(OCCCO)cc2)=N[C@]1(Cc1ccccc1)C(N)=O`, the z-score is 1.2 in test [1]; -0.821 (inactive) in test [2]; -0.622 (inactive) in [3]; -0.0558 (inactive) in test [5]; 1.19 (inactive) in [6]; 0.673 (inactive) in test [7]. Also, the z-score in test [8] is 0.481 (inactive); in [9] it was -0.589; in test [12], -2.06; in test [13] it was -5.43 (inactive); in [14] it was -0.707 (inactive); in test [15] it was -0.543 (inactive). For the same compound, the composite z-score in [4] was 0.474 (inactive); in test [10], 0.0838; in test [11] it was 0.0123 (inactive); with XIP peptide (Xip251-270), 0.0246.
`CC=CC(O)C1C=CC2C(=O)N(C)C(=O)C2N1NC(=O)OC(C)(C)C` (centres undefined): the z-score in test [1] was -1; in test [2], 0.906 (inactive); in [3] it was -0.524 (inactive); in test [5], -0.0625 (inactive); in [6], -0.243 (inactive); in test [7], -0.447 (inactive). Besides, the z-score in [8] is -0.504 (inactive); in test [9] it was -0.939; in test [12], 0.675; in test [13], -1.46 (inactive); in test [14], 0.698 (inactive); in [15] it was -0.0345 (inactive). For the same compound, the composite z-score in test [4] is -0.0735 (inactive); in test [10], 0.0621; in test [11], -0.3 (inactive); in the test on XIP peptide (Xip251-270), 0.335.
`CC(C)CNC(=O)[C@@H]1c2ccccc2C(=O)N(C(C)C)[C@H]1c1ccc(CO)cc1`: the z-score is 0.0161 in [1]; 0.294 (inactive) in test [2]; 0.334 (inactive) in [3]; 0.348 (inactive) in [5]; -1.19 (inactive) in [6]; 0.855 (inactive) in [7]. The z-score in test [8] is 1.76 (inactive); in test [9], 0.609; in test [12] it was 0.643; in [13], -0.0386 (inactive); in [14], -0.586 (inactive); in test [15], -0.784 (inactive). Further, the composite z-score in test [4] was -1.57 (inactive); in test [10], -0.0434; in test [11], -0.885 (inactive); in the test on XIP peptide (Xip251-270), 0.93.

These data come from PubChem BioAssay.
